Results as given in PubChem BioAssay (NCATS).
Values joined by “and” are separate entries in the source; they are usually repeats but may differ in a detail not shown here. Equal entries are not always repeated. Records with an inconclusive call do not appear. Active and inactive are the calls of the source. Unless noted, calls come from the whole dose curve; as a rule, active = well fitted curve in the direction sought with a large enough effect; inconclusive = small, poorly fitted or top-dose-only effect, or another doubt; inactive = no such curve, though single readings can be large; an effect the other way counts as inactive or inconclusive.

How the values were obtained:
[1] = qHTS assay for measurement of the activity of small molecule inhibitors on Zika virus induced Caspase-3 activity in human iPSC derived neural progenitor cells (hNPCs) (AID 1224857); note: nearly all actives have a fitted effect of over 65% in size
Outline: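 In medium with heparin 2 ug/ml and cyclopamine 2 uM, hNPCs (350 cells/well) received compound for one hour and then Zika virus at 2 FFU/cell; caspase activity was measured by Caspase-Glo 3/7 luminescence 6 h post-infection.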

[2] = qHTS assay for measurement of the activity of small molecule inhibitors on Zika virus induced Caspase-3 activity in human astrocytoma cells (AID 1224859)
Outline: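 A cell-based luminescent caspase-3/7 assay used SNB-19 cells infected with ZIKV (2 FFU/cell) for 6 h following 1 h compound pretreatment.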

[3] = P-glycoprotein substrates identified in KB-8-5-11 adenocarcinoma cell line, qHTS therapeutic library screen (AID 1346987); note: nearly all actives have a fitted effect of over 65% in size; note: potency is the fitted concentration of half-maximal effect
Outline: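 Steps: plate 500 KB-8-5-11 cells/well in DMEM + 10% FCS (colchicine removed); pin compounds in dose-response; incubate 72 h, 37 degree C, 5% CO2; add CellTiter-Glo, 5 min; read luminescence.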

[4] = qHTS of pediatric cancer cell lines to identify multiple opportunities for drug repurposing: Primary screen for DAOY cells (AID 1347090); note: nearly all actives have a fitted effect of over 55% in size; note: potency is the fitted concentration of half-maximal effect
Outline: (§1)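 Viability measured as metabolically active cells via CellTiter-Glo luminescence following 48 hours of compound exposure, 11-point dilutions in confirmatory testing. 500-1,000 cells/well plated 5 hours before dosing; controls were DMSO and 2.3 µM bortezomib.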

[5] = qHTS of pediatric cancer cell lines to identify multiple opportunities for drug repurposing: Primary screen for A673 cells (AID 1347092); note: nearly all actives have a fitted effect of over 45% in size; note: potency is the fitted concentration of half-maximal effect
Outline: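 Luminescence from CellTiter-Glo, taken after 15 min at room temperature, served as the proxy for metabolically active cells following 48 h treatment. Both potency and efficacy were taken from curves fitted to the titration data.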

[6] = qHTS of pediatric cancer cell lines to identify multiple opportunities for drug repurposing: Primary screen for BT-37 cells (AID 1347094); note: potency is the fitted concentration of half-maximal effect
Outline: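 Cells plated at 500-1,000/well in growth medium, compounds added after 5 h. MIPE tested at 11 points (from 0.78 nM), NPC at 8 points (from 0.59 nM). CellTiter-Glo luminescence after 48 h; concentration-response curves from primary screen.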

[7] = qHTS of pediatric cancer cell lines to identify multiple opportunities for drug repurposing: Primary screen for TC32 cells (AID 1347089); note: nearly all actives have a fitted effect of over 60% in size; note: potency is the fitted concentration of half-maximal effect
Outline: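 qHTS, TC32, 48 h drug treatment, CellTiter-Glo luminescence as a proxy for metabolically active cells; primary top concentration 46 µM (MIPE 11-pt, NPC 8-pt); confirmatory 11-pt.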

[8] = qHTS of pediatric cancer cell lines to identify multiple opportunities for drug repurposing: Primary screen for SK-N-MC cells (AID 1347093); note: potency is the fitted concentration of half-maximal effect
Outline: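 Metabolically active cells were quantified by ATP-dependent luminescence (CellTiter-Glo, 15 min at room temperature) following 48 h treatment. Cells had been plated at 500-1,000 per well and settled for 5 h beforehand.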

[9] = NS1 protein of Zika virus - qHTS assay to identify small molecule inhibitors in human HEK 293 cells (AID 1347053); note: nearly all actives have a fitted effect of over 55% in size; note: potency is the fitted concentration of half-maximal effect
Outline: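 Following 20 h seeding, HEK 293 cells took compound, then 1 h later ZIKV MR766 (MOI = 0.5). Incubation ran 24 h at 37 C before TR-FRET detection of NS1; a drop in signal indicates inhibition.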

[10] = qHTS of pediatric cancer cell lines to identify multiple opportunities for drug repurposing: Primary screen for SJ-GBM2 cells (AID 1347091); note: potency is the fitted concentration of half-maximal effect
Outline: as §1

[11] = biological target: Atrial natriuretic peptide receptor 2 (Homo sapiens) (UniProt P20594); experiment: Natriuretic polypeptide receptor (hNpr2) antagonism - Pilot subtype selectivity assay (AID 1347050; calls by dose curve; note: potency is the fitted concentration of half-maximal effect)
Chain of Atrial natriuretic peptide receptor 2 (Homo sapiens) (P20594 whole entry, looked up): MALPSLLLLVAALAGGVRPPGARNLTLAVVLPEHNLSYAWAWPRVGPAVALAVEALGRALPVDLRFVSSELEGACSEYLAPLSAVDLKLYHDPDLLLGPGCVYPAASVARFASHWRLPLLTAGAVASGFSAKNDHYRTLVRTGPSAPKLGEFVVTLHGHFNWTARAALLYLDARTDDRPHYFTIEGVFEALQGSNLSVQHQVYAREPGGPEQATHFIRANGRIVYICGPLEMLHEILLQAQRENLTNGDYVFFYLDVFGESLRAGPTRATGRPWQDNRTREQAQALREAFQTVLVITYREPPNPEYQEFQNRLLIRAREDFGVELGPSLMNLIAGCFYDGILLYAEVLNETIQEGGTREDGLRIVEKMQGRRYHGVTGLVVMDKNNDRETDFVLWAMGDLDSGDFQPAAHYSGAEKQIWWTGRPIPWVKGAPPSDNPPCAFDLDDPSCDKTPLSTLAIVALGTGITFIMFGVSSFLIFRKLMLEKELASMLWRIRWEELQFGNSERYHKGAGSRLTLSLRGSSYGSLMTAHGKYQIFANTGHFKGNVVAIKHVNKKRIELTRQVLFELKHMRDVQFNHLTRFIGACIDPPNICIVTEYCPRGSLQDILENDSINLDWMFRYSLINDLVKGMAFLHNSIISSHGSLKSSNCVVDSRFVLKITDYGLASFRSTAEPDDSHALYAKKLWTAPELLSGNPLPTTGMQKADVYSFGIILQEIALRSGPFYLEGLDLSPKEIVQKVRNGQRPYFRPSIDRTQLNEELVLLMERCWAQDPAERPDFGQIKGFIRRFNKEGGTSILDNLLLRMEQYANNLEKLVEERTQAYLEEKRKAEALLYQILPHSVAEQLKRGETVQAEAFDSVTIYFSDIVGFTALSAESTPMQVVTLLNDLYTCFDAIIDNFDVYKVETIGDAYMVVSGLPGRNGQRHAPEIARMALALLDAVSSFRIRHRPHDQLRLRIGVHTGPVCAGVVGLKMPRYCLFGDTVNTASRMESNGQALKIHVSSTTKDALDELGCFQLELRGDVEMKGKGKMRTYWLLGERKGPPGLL
Outline: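 HEK293 cells expressing hNpr2 and a GloSensor cGMP luciferase sensor, 1500/well, preloaded 2 h with 2% GloSensor reagent, compound 30 min, then 1 nM hNppC for 20 min. Antagonism from luminescence after versus baseline pre-read; LOPAC in 1:5 titrations.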

[12] = biological target: T1, Tyrosine-protein phosphatase non-receptor type substrate 1 (Homo sapiens) + Leukocyte surface antigen CD47 (Homo sapiens) (UniProt P78324+Q08722); experiment: CD47-SIRPalpha protein protein interaction - LANCE assay qHTS validation (AID 1347057; active = well fitted curve in the direction sought with a large enough effect in the signal ratio, with a control signal flat, not every such curve was filed as active; the % refers to the signal ratio; note: series mostly up to about 38 µM)
T1 sequence (P78324 whole entry, looked up): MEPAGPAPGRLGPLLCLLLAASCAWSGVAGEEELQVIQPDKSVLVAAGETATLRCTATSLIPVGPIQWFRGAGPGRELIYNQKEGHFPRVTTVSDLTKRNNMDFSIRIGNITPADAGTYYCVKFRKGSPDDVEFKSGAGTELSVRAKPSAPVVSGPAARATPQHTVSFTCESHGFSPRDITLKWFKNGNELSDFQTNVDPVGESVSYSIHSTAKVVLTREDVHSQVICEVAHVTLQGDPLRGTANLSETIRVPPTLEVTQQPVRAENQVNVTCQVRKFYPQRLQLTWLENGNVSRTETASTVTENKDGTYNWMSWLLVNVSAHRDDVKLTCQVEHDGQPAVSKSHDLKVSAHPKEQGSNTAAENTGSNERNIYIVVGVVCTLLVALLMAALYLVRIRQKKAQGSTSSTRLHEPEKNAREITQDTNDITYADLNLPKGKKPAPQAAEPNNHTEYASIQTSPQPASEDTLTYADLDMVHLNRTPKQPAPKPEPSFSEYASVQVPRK
T1 sequence (Q08722 whole entry, looked up): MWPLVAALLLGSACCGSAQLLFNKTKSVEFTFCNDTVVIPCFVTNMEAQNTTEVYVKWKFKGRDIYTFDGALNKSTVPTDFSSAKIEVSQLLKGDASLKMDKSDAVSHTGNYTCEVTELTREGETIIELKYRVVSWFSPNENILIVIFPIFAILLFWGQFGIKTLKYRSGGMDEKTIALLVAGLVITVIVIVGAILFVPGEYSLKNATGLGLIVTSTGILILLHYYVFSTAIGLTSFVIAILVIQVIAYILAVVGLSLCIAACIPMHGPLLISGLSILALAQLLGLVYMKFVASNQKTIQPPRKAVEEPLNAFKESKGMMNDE
Outline: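 First, His-tagged CD47 and Eu-labelled anti-His antibody met the compound for 30 min; next, site-specifically biotinylated SIRPalpha was added for 30 min; finally streptavidin-APC was added before reading the TR-FRET ratio.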

[13] = biological target: T1, Tyrosine-protein phosphatase non-receptor type substrate 1 (Homo sapiens) + Leukocyte surface antigen CD47 (Homo sapiens); experiment: CD47-SIRPalpha protein protein interaction - HTRF assay qHTS validation (AID 1347058; active = well fitted curve in the direction sought with a large enough effect in the signal ratio, not every such curve was filed as active; the % refers to the signal ratio;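 note: recombinant soluble extracellular CD47 with His tag and biotinylated SIRPalpha domains; series mostly up to about 38 µM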)
Outline: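 TR-FRET read (Ch1/Ch2 ratio) of soluble extracellular CD47 and Avi-biotinylated SIRPalpha domains in PBS pH 7.4 with 0.05% IGEPAL; 7-point compound titration. Sequential 30 min room-temperature steps; non-biotinylated SIRPalpha as control inhibitor.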

[14] = biological target: T1, Tyrosine-protein phosphatase non-receptor type substrate 1 (Homo sapiens) + Leukocyte surface antigen CD47 (Homo sapiens); experiment: CD47-SIRPalpha protein protein interaction - Alpha assay qHTS validation (AID 1347059);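 note: bead proximity luminescence from CD47 binding SIRPalpha after compound preincubation with SIRPalpha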
Outline: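 Biotinylated Avi-tagged SIRPalpha (25 nM) preincubated 30 min with compound, then His-tagged CD47 (12.5 nM) added 30 min; AlphaScreen with Ni-NTA acceptor and streptavidin donor beads. PBS pH 7.4, 0.05% IGEPAL, room temperature; 7-point titrations.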

[15] = biological target: Parathyroid hormone/parathyroid hormone-related peptide receptor (Homo sapiens) (UniProt Q03431); experiment: qHTS for PTHR1 Agonists: Optimization Screen against the NCGC LOPAC library (AID 1347079);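 note: GloSensor cAMP luminescence in HEK-293 GP2 cells expressing human PTHR1 with IBMX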
Chain of Parathyroid hormone/parathyroid hormone-related peptide receptor (Homo sapiens) (Q03431 whole entry, looked up): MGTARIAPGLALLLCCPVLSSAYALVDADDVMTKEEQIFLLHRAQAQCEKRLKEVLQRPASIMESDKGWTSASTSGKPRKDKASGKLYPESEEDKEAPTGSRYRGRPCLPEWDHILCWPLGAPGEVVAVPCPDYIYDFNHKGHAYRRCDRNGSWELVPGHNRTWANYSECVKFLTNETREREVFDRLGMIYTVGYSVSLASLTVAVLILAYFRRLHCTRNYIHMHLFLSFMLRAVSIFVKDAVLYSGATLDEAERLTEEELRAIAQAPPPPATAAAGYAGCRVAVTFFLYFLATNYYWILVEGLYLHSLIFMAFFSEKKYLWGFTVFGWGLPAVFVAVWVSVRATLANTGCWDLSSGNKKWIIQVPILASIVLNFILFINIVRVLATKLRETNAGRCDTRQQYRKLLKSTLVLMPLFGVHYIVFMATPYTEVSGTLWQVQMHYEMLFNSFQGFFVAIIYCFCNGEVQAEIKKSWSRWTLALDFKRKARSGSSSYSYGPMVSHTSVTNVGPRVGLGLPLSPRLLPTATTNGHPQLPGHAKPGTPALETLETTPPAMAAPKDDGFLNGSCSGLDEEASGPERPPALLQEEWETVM
Outline: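 Agonist readout: GloSensor cAMP luminescence, read after 15 min at room temperature. HEK-293-derived GP2 line carries PTHR1; compounds tested as a titration for 1 hr at 37C in presence of IBMX. M-PTH (1-15) served as control.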

Measured: Potency

Nc1ccc2cc3ccc(N)cc3nc2c1
active: [3] 14.6 µM | [4] 26.6 µM | [5] 13.3 µM | [6] 9.78 µM
inactive: [1] | [2]

CC(C)(C)C(O)/C=C/c1ccc2c(c1)OCO2 (centres undefined)
inactive: [1] | [2] | [3] | [7] | [4] | [8] | [6]

CCCN(CCC)C(=O)C(CCC(=O)OCCCN1CCN(CCOC(=O)Cc2c(C)n(C(=O)c3ccc(Cl)cc3)c3ccc(OC)cc23)CC1)NC(=O)c1ccccc1 (centres undefined)
active: [10] 18.8 µM
inactive: [1] | [2] | [9] | [7] | [4]

Clc1ccc2c(c1)N=C(N1CCNCC1)c1ccccc1N2
inactive: [1] | [2] | [9] | [12] | [13] | [14] | [15]
active: [11] 14.7 µM

O=C(Nc1ccc(Cl)cc1)Nc1ccc(Cl)c(Cl)c1
active: [3] 6.51 µM | [10] 11.9 µM | [8] 18.8 µM
inactive: [1] | [2] | [9]

CN1CCCN(C(c2ccccc2)c2ccc(Cl)cc2)CC1 (centres undefined)
inactive: [1] | [2] | [9] | [7] | [4]

O=C(OCC(COC(=O)c1cccnc1)(COC(=O)c1cccnc1)COC(=O)c1cccnc1)c1cccnc1
inactive: [1] | [2] | [3] | [9] | [10] | [5] | [8] | [6]

CCCCCC(=O)O[C@]1(C(C)=O)CC[C@H]2[C@@H]3CCC4=CC(=O)CC[C@]4(C)[C@H]3CC[C@@]21C
inactive: [1] | [2] | [7]
active: [3] 10.3 µM | [4] 21.1 µM | [8] 13.3 µM

CCN1CCCC1CN (centres undefined)
not listed: [3] | [11] | [12] | [13] | [14] | [15]
inactive: all other assays above

Nc1c2ccccc2nc2ccccc12
inactive: [1] | [2]
active: [3] 13 µM | [4] 21.1 µM | [5] 6.68 µM | [8] 11.9 µM | [6] 8.71 µM

O=C1NCCN1CCN1CCC(c2cn(-c3ccc(F)cc3)c3ccc(Cl)cc23)CC1
active: [3] 18.4 µM and 20.6 µM | [9] 7.08 µM | [10] 10.6 µM | [8] 6.68 µM
inactive: [1] | [2]

CO[C@@H]1[C@@H](OC)[C@H](C)[C@@](O)(CC(=O)O)O[C@H]1[C@H](C)[C@H]1O[C@@]2(CC[C@@](C)([C@H]3CC[C@@](C)([C@@H]4O[C@@H]([C@H]5O[C@](C)(O)[C@H](C)C[C@@H]5C)C[C@@H]4OC4C[C@H](OC)[C@@H](OC)[C@H](C)O4)O3)O2)C[C@H](O)[C@H]1C (some centres undefined)
active: [3] 8.2 µM | [7] 1.87 µM | [4] 3.35 µM | [5] 4.22 µM | [6] 0.389 µM
inactive: [1] | [2]

O=c1[nH]c(=O)n([C@H]2O[C@H](CO)[C@@H](O)[C@@H]2O)cc1/C=C\Br
not listed: [3] | [11] | [12] | [13] | [14] | [15]
inactive: all other assays above

Cc1cc(=O)oc2cc(O[C@@H]3SC[C@@H](O)[C@H](O)[C@H]3O)ccc12
not listed: [3] | [11] | [12] | [13] | [14] | [15]
inactive: all other assays above
